# Measured values from PubChem BioAssay (NCI).
# This is part of a sample that, as a whole, favours compounds with a hit. Of some 83,000 tested, about 20% had one in any assay.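 Method: cells in 96-well plates; compound added at one concentration; 48 h incubation; percent growth measured; values under 10 scored active.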 A number with no mark means an inactive call. Activity calls are given as the source filed them.
# What was measured:
# Test in all cases: NCI-60 one-dose screen, 48 h (100 = growth as untreated, 0 = no growth, -100 = all killed)
# Conditions in all cases: 10 µM unless noted
# HCT-15 colon = system: HCT-15 colon
# HT29 colon = system: HT29 colon
# SNB-75 CNS = system: SNB-75 CNS
# SNB-19 CNS = system: SNB-19 CNS
# U251 CNS = system: U251 CNS
# PC-3 prostate = system: PC-3 prostate
# SK-MEL-5 melanoma = system: SK-MEL-5 melanoma
# UACC-62 melanoma = system: UACC-62 melanoma
# LOX IMVI melanoma = system: LOX IMVI melanoma
# SK-MEL-28 melanoma = system: SK-MEL-28 melanoma
Compound,growth (HCT-15 colon),growth (HT29 colon),growth (SNB-75 CNS),growth (SNB-19 CNS),growth (U251 CNS),growth (PC-3 prostate),growth (SK-MEL-5 melanoma),growth (UACC-62 melanoma),growth (LOX IMVI melanoma),growth (SK-MEL-28 melanoma)
CCSc1oc(-c2ccccc2)nc1[P+](c1ccccc1)(c1ccccc1)c1ccccc1,6.09% (active),1.21% (active),2.74% (active),12.4%,15.2%,-1.59% (active),-91.8% (active),-0.29% (active),-84.9% (active),29.8%
CC(C)Cn1cnc2c(=O)[nH]c(N)nc21,106%,79.2%,84.4%,100%,94.8%,92.8%,98.9%,103%,97.8%,115%
CC(C)(C)CC(C)(C)NC(=O)Nc1ncccc1OCc1ccccc1,86.2%,80.9%,91.5%,95.9%,96.4%,82.4%,92.8%,81.4%,90.7%,103%
O=C1/C=C/[C@@H](O)[C@@H]2C[C@@H](O)C[C@H]2/C=C/CCC[C@H](CCc2ccccc2)O1,11%,3.12% (active),28.9%,31.4%,20.1%,16.7%,-92.9% (active),23.7%,-59.1% (active),-2.32% (active)
Cc1c[n+](Cc2ccc3ccccc3c2)cn1Cc1ccc2ccccc2c1,95.1%,-35.5% (active),-0.361% (active),17.7%,8.55% (active),10.3%,-71.2% (active),-30.5% (active),19.5%,4.48% (active)
COC(=O)[C@]1(C)CCC[C@]2(C)[C@H]3C[C@H]4C(C(C)C)=C[C@]3(CC[C@H]21)[C@@H]1C(=O)CC[C@H](OCCC#N)[C@@H]14,84.9%,69.6%,87.6%,89.6%,77.6%,34.5%,79.4%,69.3%,90.3%,101%
CCN(CC)CCCCCNc1cc(OC(=O)c2ccc(Cl)cc2)cc2cccnc12,97.7%,87.6%,89.5%,103%,105%,88.8%,105%,98%,106%,116%
COc1ccc2c(c1)c(-c1nc(-c3c[nH]c4ccncc34)cs1)cn2C,-54.2% (active),-72.1% (active),-97.5% (active),-58.9% (active),-91.9% (active),-81.1% (active),-97.4% (active),-75.8% (active),-93.3% (active),-95.7% (active)
COc1ccc(/C=N/C2=C(C#N)C(c3ccccc3)c3ccc4ccccc4c3O2)cc1 (stereo not given),15.8%,6.29% (active),15.5%,24.6%,18.5%,8.18% (active),16.3%,15.8%,29.5%,41.4%
CCCCCC(/C=N\NC(=S)N/N=C/C(=C/c1ccccc1)CCCCC)=C\c1ccccc1,45.4%,105%,102%,56.8%,55.3%,46.1%,68.2%,56.8%,60.8%,93.7%
COc1ccc(Nc2ncc(Br)c(NCCCNC(=O)c3cccs3)n2)cc1,34.5%,51.6%,48.9%,56.8%,52.7%,42.1%,69.5%,45.7%,14.6%,68.4%
COC(=O)c1c(C)nc(C)c2c1C(=O)C(Br)=C(NCc1ccccc1)C2=O,11.6%,6.01% (active),100%,41.7%,20.1%,16.1%,-96.5% (active),-10.8% (active),6.45% (active),56.4%
